DUX4 inh = inhibitors of DUX4-driven ZSCAN4 reporter expression, primary screen, 293T cells, Gaussia and Italica luciferase. 293T-iDUX4 ZSCAN4-Gaussia luciferase reporter, 24 h; hits give low values. activity change, negative = inhibition, % (no concentration beside the values). actives 0.8% (n = 37,000);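 active = mean inhibition of at least 10% in the main channel, exceeding the control channel by a set limit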
Of the large screens only hits and unclear results are named; the others gave an inactive call; ! = a repeat was not active. Only a selection was taken, and hits are over-represented in it overall.

COc1ccccc1CN1CC[C@@H]2[C@@H](CO)Nc3ccc(-c4cccc(F)c4)cc3[C@@H]21	DUX4 inh -24
O=C(c1cccc(F)c1)N1CCCCN2[C@H](C1)[C@H](c1ccc(/C=C/c3ccccc3)cc1)[C@@H]2CO	none
COc1ccc2c3c(n(C)c2c1)[C@H](CO)N(C(=O)c1ccncc1)CC31CCN(C)CC1	none
CCC(=O)N1CC[C@@H]2[C@@H](CO)N(C)c3ccc(-c4cccc(F)c4)cc3[C@@H]21	none
O=C(Cc1ccccc1)N1CC[C@@H]2[C@@H](CO)Nc3ccc(-c4ccccc4F)cc3[C@@H]21	none
C[C@@H]1CN([C@H](C)CO)C(=O)c2ccccc2-c2ccccc2CO[C@@H]1CN(C)S(=O)(=O)c1cccc(F)c1	none
CN(C)CC(=O)Nc1ccc2c(c1)[C@H]1C[C@H](CC(=O)NCc3ccc(-c4ccccc4)cc3)O[C@@H](CO)[C@H]1O2	none
OC[C@H]1Nc2ccc(-c3ccc(F)cc3)cc2[C@@H]2[C@H]1CCN2Cc1ccc(F)cc1	none
COc1ccccc1CNC(=O)C[C@H]1C[C@H]2c3cc(NC(=O)Cc4ccncc4)ccc3O[C@H]2[C@H](CO)O1	DUX4 inh -34
O=C(c1ccccc1)N1CC2(C1)[C@@H](c1ccccc1)[C@@H](CO)N2CC1CC1	none
CO[C@@H]1CN(C)C(=O)c2ccc(NC(=O)C3CC3)cc2OC[C@@H](C)N(Cc2cncnc2)C[C@@H]1C	none
COc1ccccc1C#Cc1ccc2c(c1)[C@@H]1[C@@H](CCN1C(=O)c1ccc(F)cc1)[C@H](CO)N2	none
O=C(c1ccc(F)cc1)N1CC[C@@H]2[C@H]1c1cc(-c3ccccc3F)ccc1N[C@@H]2CO	none
O=C(c1ccc(F)cc1)N1CC[C@@H]2[C@H](CO)Nc3ccc(C#Cc4ccccc4F)cc3[C@@H]21	DUX4 inh -30
CN1c2ccc(-c3cccc(F)c3)cc2[C@H]2[C@H](CCN2C(=O)c2ccccc2F)[C@H]1CO	DUX4 inh -45
CO[C@H]1CN(C)C(=O)c2cc(NC(=O)c3ccc4c(c3)OCO4)ccc2OC[C@@H](C)NC[C@H]1C	none
O=C(C[C@@H]1C[C@H]2c3cc(NC(=O)CC4CC4)ccc3O[C@H]2[C@@H](CO)O1)NCc1ccncc1	none
O=C(CN1CCOCC1)N1CC2(C1)[C@H](c1ccccc1)[C@H](CO)N2Cc1ccc(F)cc1	none
COc1ccc2c3c([nH]c2c1)[C@H](CO)N(C(=O)c1ccc(F)cc1)CC31CCN(C(=O)CC2CC2)CC1	none
O=C(N[C@@H]1CC[C@H](CCNC(=O)C2CCOCC2)O[C@H]1CO)c1ccccn1	none
O=C(c1ccc(F)cc1)N1CC[C@@H]2[C@H]1c1cc(C#Cc3ccc(F)cc3)ccc1N[C@@H]2CO	none
O=C(c1ccccc1)N1CC[C@@H]2[C@@H](CO)Nc3ccc(C#Cc4cccc(F)c4)cc3[C@@H]21	DUX4 inh -43
O=C(c1ccccc1)N1CC[C@@H]2[C@H]1c1cc(C#Cc3cccc(F)c3)ccc1N[C@@H]2CO	none
COCC(=O)N1CC2(C1)[C@H](c1ccccc1)[C@H](CO)N2Cc1ccccc1OC	none
O=C(Cc1ccncc1)N1CC[C@@H]2[C@H](CO)Nc3ccc(-c4ccccc4F)cc3[C@@H]21	DUX4 inh -48
N#Cc1ccc(-c2ccc([C@@H]3[C@H](CO)N4C(=O)CN(C(=O)Cc5ccccc5)C[C@@H]34)cc2)cc1	none
O=C(c1cccc(F)c1)N1CC[C@@H]2[C@H]1c1cc(-c3ccccc3F)ccc1N[C@@H]2CO	none
O=C(Cc1ccncc1)N1CC[C@@H]2[C@@H](CO)Nc3ccc(-c4cccc(F)c4)cc3[C@@H]21	none
COc1ccccc1-c1ccc([C@@H]2[C@H]3CN(S(=O)(=O)c4cn(C)cn4)CCCCN3[C@H]2CO)cc1	none
CCNC(=O)C[C@H]1CC[C@H]2[C@@H](COC[C@H](O)CN2C(=O)c2cc(Cl)cc(Cl)c2)O1	none
O=C(c1cccnc1)N1CC[C@H]2[C@H](CO)Nc3ccc(C#Cc4cccnc4)cc3[C@H]21	none
C[C@@H](NC(=O)C[C@H]1C=C[C@@H](NC(=O)c2cccnc2)[C@@H](CO)O1)c1ccccc1	none
C[C@@H]1CN([C@H](C)CO)C(=O)c2c(c3ccccc3n2C)-c2ccccc2CO[C@@H]1CN(C)S(=O)(=O)CC(F)(F)F	none
COc1ccccc1CNC(=O)C[C@@H]1C[C@@H]2c3cc(NC(=O)CN(C)C)ccc3O[C@@H]2[C@@H](CO)O1	none
O=C(C[C@H]1C=C[C@H](NC(=O)Cc2cccnc2)[C@H](CO)O1)Nc1ccc(-c2ccccc2)cc1	none
O=C(c1cccc(F)c1)N1CC[C@@H]2[C@H](CO)Nc3ccc(C#Cc4ccc(F)cc4)cc3[C@@H]21	DUX4 inh -42
